Assay results reported in the supplement of paper PMC10849652.
The full data set covers some 8,800 targets. This sample favours those with a hit. About 0.5% of all pairs of compound and target were hits.

Columns and labels:
Assay in all cases: log2 fold change, soluble protein after heating vs DMSO (PISA); higher = thermal stabilisation; K562 lysate, 10 uM; active = over 0.2 and 3.5 SD of the protein, either way, in both replicates (recomputed)
[1] = compound: C1=CC=C(C=C1)[C@H](COC2=CC3=C(C=C2)NC(=O)N3)NC(=O)C4=CC=CN(C4=O)CC5=CC(=C(C=C5)F)F
Outline: (§1)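 Pellets of K562 cells were dounce-homogenised in PBS pH 7.4 with 1 mM MgCl2, and the crude extract was held at 1 mg/mL protein for a 30 min treatment with 10 μM compound. Aliquots were heated for 3 min over 48°C-58°C and pooled before NP-40 was added to 0.5% at 4°C. The supernatant from 21,000xg for 90 min was quantified by TMTpro 16plex LC-MS/MS with channel sums equalised. Values are reported from duplicates as log-two fold change in thermal stability relative to solvent controls.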

[2] = compound: CC1=C(SC2=C1C(=N[C@H](C3=NN=C(N32)C)CC(=O)N)C4=CC=C(C=C4)Cl)C
Outline: as §1

[3] = compound: CC1=C2C(=CC=C1)N=C(N(C2=O)C3=CC=CC=C3C)CN4C=NC5=C(N=CN=C54)N
Outline: as §1

[4] = compound: Cc1sc2c(c1C)C(c1ccc(Cl)cc1)=N[C@@H](CC(=O)OC(C)(C)C)c1nnc(C)n1-2
Outline: as §1

[5] = compound: c1ccc([C@@H]2C[C@H]2NC2CCNCC2)cc1
Outline: as §1

Measured: log2 fold change

MICB, A0A140T979
inactive: [1] 0.028 | [2] -0.012 | [3] -0.003 | [4] 0.026 | [5] 0.019

MAPK8 isoform 3 (UniProt P45983)
UniProt P45983, sequence (P45983 whole entry, looked up): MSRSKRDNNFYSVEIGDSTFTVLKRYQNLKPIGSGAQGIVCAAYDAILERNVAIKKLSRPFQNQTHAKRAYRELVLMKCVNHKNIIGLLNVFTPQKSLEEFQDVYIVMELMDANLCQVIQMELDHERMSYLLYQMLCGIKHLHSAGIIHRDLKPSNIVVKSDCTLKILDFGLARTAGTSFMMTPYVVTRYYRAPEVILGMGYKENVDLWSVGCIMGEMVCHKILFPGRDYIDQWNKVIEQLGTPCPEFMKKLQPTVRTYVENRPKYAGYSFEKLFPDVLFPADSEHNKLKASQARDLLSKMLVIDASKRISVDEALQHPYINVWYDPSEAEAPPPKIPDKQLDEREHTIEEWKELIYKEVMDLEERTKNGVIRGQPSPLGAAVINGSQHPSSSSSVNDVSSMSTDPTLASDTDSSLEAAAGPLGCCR
inactive: [1] -0.01 | [2] 0.03 | [3] 0.004 | [4] 0.071 | [5] -0.026

KPNA4 (UniProt O00629)
inactive: [1] 0.06 | [2] -0.068 | [3] 0.044 | [4] 0.011 | [5] -0.169

MED12 isoform 2 (UniProt Q93074)
inactive: [1] 0.013 | [2] -0.024 | [3] -0.019 | [4] 0.042 | [5] 0.031

KPNA2 (UniProt P52292)
inactive: [1] -0.016 | [2] 0.027 | [3] 0.035 | [4] 0.003 | [5] 0.06

MLLT11 (UniProt Q13015)
UniProt Q13015, sequence (Q13015 whole entry, looked up): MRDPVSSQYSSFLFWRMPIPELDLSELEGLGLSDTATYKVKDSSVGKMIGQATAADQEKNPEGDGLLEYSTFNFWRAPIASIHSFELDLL
inactive: [1] 0.007 | [2] -0.048 | [3] 0.109 | [4] -0.037 | [5] 0.003

LSM8 (UniProt O95777)
UniProt O95777, sequence (O95777 whole entry, looked up): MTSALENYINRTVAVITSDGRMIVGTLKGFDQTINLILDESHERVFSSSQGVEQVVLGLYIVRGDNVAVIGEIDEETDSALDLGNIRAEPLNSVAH
inactive: [1] -0.057 | [2] -0.012 | [3] 0.017 | [4] -0.004 | [5] -0.029

MAPK9 (UniProt P45984)
inactive: [1] -0.021 | [2] 0.013 | [3] 0.045 | [4] -0.071 | [5] 0.033

MMS19 isoform 8 (UniProt Q96T76)
inactive: [1] -0.024 | [2] 0.001 | [3] 0.032 | [4] -0.005 | [5] 0.018

LZTR1 (UniProt Q8N653)
inactive: [1] -0.237 | [2] 0.004 | [3] 0.005 | [4] -0.004 | [5] 0.036

MAPKAPK5 (UniProt Q8IW41)
inactive: [1] 0.034 | [2] 0.027 | [3] 0.014 | [4] 0.013 | [5] 0.01

KIF22 (UniProt Q14807)
inactive: [1] 0.047 | [2] 0.077 | [3] 0.014 | [4] -0.159 | [5] -0.198

MAPK14 (UniProt Q16539)
inactive: [1] 0.007 | [2] 0.024 | [3] 0.034 | [4] -0.04 | [5] -0.015

KIFC1 (UniProt Q9BW19)
inactive: [1] 0.046 | [2] -0.008 | [3] 0.122 | [4] 0.021 | [5] 0.029

MRPL35 (UniProt Q9NZE8)
inactive: [1] -0.028 | [2] -0.002 | [3] 0.331 | [4] -0.04 | [5] 0

MACROD1 (UniProt Q9BQ69)
UniProt Q9BQ69, sequence (Q9BQ69 whole entry, looked up): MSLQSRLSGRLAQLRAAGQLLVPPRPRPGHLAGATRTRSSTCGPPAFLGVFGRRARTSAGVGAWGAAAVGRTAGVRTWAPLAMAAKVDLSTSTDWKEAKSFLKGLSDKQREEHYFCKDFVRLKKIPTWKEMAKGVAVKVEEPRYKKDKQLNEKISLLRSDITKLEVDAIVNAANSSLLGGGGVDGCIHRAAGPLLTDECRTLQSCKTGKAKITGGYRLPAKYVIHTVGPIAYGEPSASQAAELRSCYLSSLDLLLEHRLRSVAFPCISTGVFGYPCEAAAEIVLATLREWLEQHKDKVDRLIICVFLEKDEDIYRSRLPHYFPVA
inactive: [1] 0.048 | [2] 0.022 | [3] 0.004 | [4] 0.049 | [5] 0.075

LSG1 (UniProt Q9H089)
UniProt Q9H089, sequence (Q9H089 whole entry, looked up): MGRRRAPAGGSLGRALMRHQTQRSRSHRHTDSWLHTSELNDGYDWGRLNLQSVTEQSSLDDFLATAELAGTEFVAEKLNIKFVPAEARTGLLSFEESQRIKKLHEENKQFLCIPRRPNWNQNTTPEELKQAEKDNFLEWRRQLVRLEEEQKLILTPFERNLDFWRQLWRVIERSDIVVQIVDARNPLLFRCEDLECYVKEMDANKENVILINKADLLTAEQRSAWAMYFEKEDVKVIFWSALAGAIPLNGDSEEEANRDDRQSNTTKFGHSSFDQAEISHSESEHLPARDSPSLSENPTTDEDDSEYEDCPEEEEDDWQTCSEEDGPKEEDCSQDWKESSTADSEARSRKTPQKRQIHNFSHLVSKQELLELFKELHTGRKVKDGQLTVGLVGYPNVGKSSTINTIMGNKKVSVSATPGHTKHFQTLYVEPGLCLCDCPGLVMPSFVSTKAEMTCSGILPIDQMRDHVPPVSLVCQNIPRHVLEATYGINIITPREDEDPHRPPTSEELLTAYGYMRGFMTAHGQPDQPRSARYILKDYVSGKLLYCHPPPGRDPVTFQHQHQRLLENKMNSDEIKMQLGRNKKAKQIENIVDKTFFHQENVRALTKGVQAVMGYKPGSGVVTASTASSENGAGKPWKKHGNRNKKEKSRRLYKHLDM
inactive: [1] 0.068 | [2] 0.038 | [3] 0.084 | [4] -0.028 | [5] -0.044

LIG3 (UniProt P49916)
inactive: [1] -0.003 | [2] -0.018 | [3] -0.014 | [4] -0.035 | [5] 0.021

LARS2 (UniProt Q15031)
inactive: [1] -0.07 | [2] -0.072 | [3] -0.019 | [4] 0.066 | [5] 0.064

MICU2 (UniProt Q8IYU8)
inactive: [1] -0.132 | [2] -0.069 | [3] 0.049 | [4] -0.072 | [5] -0.002

MPP5 (UniProt Q8N3R9)
UniProt Q8N3R9, sequence (Q8N3R9 whole entry, looked up): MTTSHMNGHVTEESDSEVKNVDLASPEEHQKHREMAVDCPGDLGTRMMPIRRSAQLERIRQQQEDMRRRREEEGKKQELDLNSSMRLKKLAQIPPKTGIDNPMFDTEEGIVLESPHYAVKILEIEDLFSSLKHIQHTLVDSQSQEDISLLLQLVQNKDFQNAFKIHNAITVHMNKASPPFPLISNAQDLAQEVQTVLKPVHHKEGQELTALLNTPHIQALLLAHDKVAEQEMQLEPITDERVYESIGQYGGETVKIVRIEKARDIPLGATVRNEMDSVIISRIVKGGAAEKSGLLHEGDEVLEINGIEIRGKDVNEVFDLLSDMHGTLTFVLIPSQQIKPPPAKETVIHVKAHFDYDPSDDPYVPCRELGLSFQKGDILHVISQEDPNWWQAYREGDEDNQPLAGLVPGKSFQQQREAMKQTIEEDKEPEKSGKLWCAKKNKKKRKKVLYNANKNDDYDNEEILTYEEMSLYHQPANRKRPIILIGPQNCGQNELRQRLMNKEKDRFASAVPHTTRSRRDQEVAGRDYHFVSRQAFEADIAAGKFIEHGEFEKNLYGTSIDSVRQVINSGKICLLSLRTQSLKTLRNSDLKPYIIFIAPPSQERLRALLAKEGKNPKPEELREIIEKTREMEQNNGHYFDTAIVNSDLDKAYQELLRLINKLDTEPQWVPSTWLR
inactive: [1] -0.044 | [2] 0.045 | [3] -0.006 | [4] 0.029 | [5] -0.11

KIF14 (UniProt Q15058)
UniProt Q15058, sequence (Q15058 whole entry, looked up): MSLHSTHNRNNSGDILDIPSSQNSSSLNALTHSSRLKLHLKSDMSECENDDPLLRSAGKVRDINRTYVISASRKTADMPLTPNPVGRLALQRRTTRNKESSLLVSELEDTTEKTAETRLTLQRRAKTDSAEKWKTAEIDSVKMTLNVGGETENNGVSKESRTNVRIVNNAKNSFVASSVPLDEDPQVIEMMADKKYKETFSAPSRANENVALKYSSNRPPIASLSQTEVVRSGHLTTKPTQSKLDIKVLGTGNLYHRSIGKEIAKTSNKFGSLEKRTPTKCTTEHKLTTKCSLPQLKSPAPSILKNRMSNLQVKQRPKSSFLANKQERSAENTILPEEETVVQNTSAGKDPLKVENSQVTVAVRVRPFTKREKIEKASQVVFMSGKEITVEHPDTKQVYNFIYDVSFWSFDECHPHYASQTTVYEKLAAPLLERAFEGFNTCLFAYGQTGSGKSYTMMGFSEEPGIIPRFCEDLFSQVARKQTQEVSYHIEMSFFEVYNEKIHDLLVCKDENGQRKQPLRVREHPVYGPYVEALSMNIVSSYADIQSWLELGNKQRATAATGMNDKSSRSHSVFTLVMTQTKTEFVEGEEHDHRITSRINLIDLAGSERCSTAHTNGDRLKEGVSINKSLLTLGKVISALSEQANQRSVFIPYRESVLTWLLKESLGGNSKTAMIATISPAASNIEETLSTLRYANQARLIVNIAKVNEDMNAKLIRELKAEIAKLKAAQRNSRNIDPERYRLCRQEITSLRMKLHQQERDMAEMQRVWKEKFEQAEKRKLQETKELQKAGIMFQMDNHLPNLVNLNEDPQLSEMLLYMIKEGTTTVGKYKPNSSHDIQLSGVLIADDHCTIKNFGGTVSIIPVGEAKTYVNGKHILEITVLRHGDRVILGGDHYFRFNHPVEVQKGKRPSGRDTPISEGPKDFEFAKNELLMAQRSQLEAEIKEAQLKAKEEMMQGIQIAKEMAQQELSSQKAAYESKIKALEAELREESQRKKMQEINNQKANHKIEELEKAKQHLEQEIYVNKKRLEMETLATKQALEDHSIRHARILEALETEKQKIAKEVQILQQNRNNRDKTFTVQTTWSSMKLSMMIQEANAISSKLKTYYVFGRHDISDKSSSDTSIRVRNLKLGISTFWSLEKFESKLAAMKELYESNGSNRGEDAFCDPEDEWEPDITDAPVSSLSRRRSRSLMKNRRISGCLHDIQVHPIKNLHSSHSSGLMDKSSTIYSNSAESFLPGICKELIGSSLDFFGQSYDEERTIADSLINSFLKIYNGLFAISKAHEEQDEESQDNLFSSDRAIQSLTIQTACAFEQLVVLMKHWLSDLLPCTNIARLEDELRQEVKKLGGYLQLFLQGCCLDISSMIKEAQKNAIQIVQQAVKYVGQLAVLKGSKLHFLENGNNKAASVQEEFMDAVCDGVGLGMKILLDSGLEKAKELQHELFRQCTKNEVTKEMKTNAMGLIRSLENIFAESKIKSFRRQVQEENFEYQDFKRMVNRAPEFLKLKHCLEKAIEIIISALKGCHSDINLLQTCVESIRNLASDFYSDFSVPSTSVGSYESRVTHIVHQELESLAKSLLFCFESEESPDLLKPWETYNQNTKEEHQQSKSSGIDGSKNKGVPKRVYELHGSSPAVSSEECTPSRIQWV
inactive: [1] 0.028 | [2] -0.148 | [3] 0.059 | [4] -0.012 | [5] 0.039

MARK1 (UniProt Q9P0L2)
UniProt Q9P0L2, sequence (Q9P0L2 whole entry, looked up): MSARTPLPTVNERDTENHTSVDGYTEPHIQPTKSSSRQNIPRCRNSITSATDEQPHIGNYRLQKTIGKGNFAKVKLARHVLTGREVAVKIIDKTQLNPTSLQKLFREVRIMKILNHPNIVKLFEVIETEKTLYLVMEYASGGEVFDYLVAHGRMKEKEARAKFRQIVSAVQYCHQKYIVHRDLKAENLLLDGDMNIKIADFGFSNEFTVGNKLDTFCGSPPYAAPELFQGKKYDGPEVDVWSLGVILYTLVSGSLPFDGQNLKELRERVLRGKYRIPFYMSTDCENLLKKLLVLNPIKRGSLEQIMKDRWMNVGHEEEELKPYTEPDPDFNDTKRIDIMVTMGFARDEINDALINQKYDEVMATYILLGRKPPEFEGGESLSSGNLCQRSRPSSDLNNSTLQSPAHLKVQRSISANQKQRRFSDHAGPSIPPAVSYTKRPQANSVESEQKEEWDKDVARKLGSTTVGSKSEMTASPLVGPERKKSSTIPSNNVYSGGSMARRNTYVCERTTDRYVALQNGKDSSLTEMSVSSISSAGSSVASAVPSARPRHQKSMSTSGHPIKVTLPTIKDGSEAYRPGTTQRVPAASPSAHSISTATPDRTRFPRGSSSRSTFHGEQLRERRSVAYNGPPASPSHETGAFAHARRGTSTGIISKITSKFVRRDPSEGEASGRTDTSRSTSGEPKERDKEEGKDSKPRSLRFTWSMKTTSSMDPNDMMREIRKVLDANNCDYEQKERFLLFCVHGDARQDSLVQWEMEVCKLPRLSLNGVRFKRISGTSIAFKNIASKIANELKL
inactive: [1] -0.034 | [2] 0.036 | [3] 0.019 | [4] -0.006 | [5] 0.116

MAP2K2 (UniProt P36507)
inactive: [1] -0.04 | [2] 0.022 | [3] -0.047 | [4] -0.068 | [5] 0.064
